The molecules below were run against Dickkopf-related protein 1 (Homo sapiens) (UniProt O94907) (assay: DKK1 binders on small-molecule microarrays, primary screen, biochemical, small-molecule microarray, 635 nm fluorescence scan (AID 1106;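 also: score merges emission near 667 nm with signal to noise over three replicate slides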)). Details: DKK1 binding, higher = more signal.
Chain of Dickkopf-related protein 1 (Homo sapiens) (O94907 whole entry, looked up): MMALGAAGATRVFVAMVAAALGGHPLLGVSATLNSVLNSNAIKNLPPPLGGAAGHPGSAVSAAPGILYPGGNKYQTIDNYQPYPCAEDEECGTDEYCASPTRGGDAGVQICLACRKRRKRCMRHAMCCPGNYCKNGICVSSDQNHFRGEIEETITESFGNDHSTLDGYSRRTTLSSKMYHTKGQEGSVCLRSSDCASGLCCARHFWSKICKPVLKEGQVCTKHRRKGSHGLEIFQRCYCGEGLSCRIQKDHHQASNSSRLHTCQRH

SMILES | composite z-score
CO[C@H]1O[C@H](CO)[C@@H](OC(=O)Nc2ccc3c(c2)OCO3)[C@H](OC(=O)Nc2ccc3c(c2)OCO3)[C@@H]1OC(=O)Nc1ccc2c(c1)OCO2 | 0.378
CCCC1(C(=O)OC)C=C2C(=C(C)C(=O)C2C)CN1 (centres undefined) | -0.238
CO[C@H]1O[C@H](CO)[C@@H](OC(=O)Nc2ccccc2)[C@H](OC(=O)c2cc3ccccc3[nH]2)[C@H]1OC(=O)c1cc2ccccc2[nH]1 | 0.201
O=C1O[C@H](c2ccccc2)[C@H](c2ccccc2)N2[C@H]1[C@@H](C(=O)O)[C@]1(C(=O)Nc3ccc(C#CCCO)cc31)[C@H]2c1ccccc1OCCO | -0.0493
CCCCC[C@H]1OC[C@@]23C=C(Br)[C@@H](CC12)[C@@]1(CO1)C3=O (some centres undefined) | 0.103
CCCCN1CC=CC23O[C@@H]4/C=C\CCC(C)OC(=O)C4[C@H]2C(=O)N(CCCO)[C@@H]3C1=O (some centres undefined) | -1.37
CC[C@@H]1C=C(C(=O)O)[C@H](c2ccc(C#N)cc2)N1S(=O)(=O)c1ccc(C)cc1 | -1.22
O=C1[C@H]2C=C(I)[C@H](C[C@@H]2OCCOCCO)[C@@]12CO2 | 0.459
COCCOC(=O)N1C(=O)[C@@]2(c3cc(C#CC4=CCCCC4)ccc31)[C@H](C(=O)Nc1nc3ccccc3s1)[C@H]1C(=O)O[C@H](c3ccccc3)[C@H](c3ccccc3)N1[C@@H]2c1ccc(O)cc1 | 1.11
COc1ccc([C@H]2OC[C@@H]3C[C@H](Cc4ccccc4)C(=O)N32)cc1 | 0.313
NC(=O)NCC#Cc1ccc2c(c1)[C@]1(C(=O)N2)[C@H](c2ccccc2OCCO)N2[C@H](c3ccccc3)[C@H](c3ccccc3)OC(=O)[C@H]2[C@@H]1C(=O)O | -0.266
CC1CC/C=C\[C@H]2OC34C=CCN(c5ccc(Cl)cc5)C(=O)[C@H]3N(C(C)CO)C(=O)[C@]4(C)C2C(=O)O1 (some centres undefined) | -0.945
CCOC(=O)C1=C[C@@H](C(C)C)N(S(=O)(=O)c2ccc(C)cc2)[C@H]1c1ccc(C(F)(F)F)cc1 | 0.441
OCCCC1=CC(c2ccc(CN3CCCC3)cc2)N(Cc2cc3c(cc2Br)OCO3)CC1 (centres undefined) | 1.14
CCCCCCCCCC(O)C1C=CC2C(=O)N(c3ccccc3)C(=O)C2N1Nc1cc(OC)c(OC)c(OC)c1 (centres undefined) | -1.12
COCCCNC(=O)[C@@]1(CCC(=O)OC(C)(C)C)N=C(c2ccc(OCCCO)cc2)O[C@H]1c1ccccc1N=[N+]=[N-] | 0.795
COc1cc(OC)c(C(O)C2C=CC3C(=O)N(Cc4ccccc4)C(=O)C3N2n2cnnc2)cc1Br (centres undefined) | -1.05
C[N+](C)(C)CCCC[C@@H]1NC(=O)[C@@H]2C[C@H](C(=O)NCCCCCCN)[C@H](c3cccc(OCCO)c3)N2C1=O | 0.695
O=C1C2C=CC(C(O)C3CC=CCC3)N(Nc3ccccc3)C2C(=O)N1c1ccccc1 (centres undefined) | 0.333
C=CCNC(=O)[C@H]1[C@@H]2C(=O)O[C@@H](c3ccccc3)[C@@H](c3ccccc3)N2[C@@H](c2ccccc2OCCO)[C@]12C(=O)N(C(=O)OCCOC)c1ccc(C#CC3(O)CCCCCC3)cc12 | -0.515
COCCOC(=O)N1C(=O)[C@@]2(c3cc(C#CC4=CCCCC4)ccc31)[C@H](c1ccccc1OCCO)N1[C@H](c3ccccc3)[C@H](c3ccccc3)OC(=O)[C@H]1[C@@H]2C(=O)NC[C@H](O)c1ccccc1 | 0.752
CCCC[C@@H](O)C1=C(COc2ccccc2)C[C@H]2C(=O)N(Cc3ccccc3)C(=O)[C@H]2[C@H]1CO | 0.638
O=C1OCCC/C=C\[C@H]2OC34C=CCN(c5ccc6ccccc6c5)C(=O)[C@H]3N(CCO)C(=O)[C@@H]4C12 (some centres undefined) | -1.09
COC(=O)c1c(CC[C@@H](CO)NC(=O)N[C@@H](C)Cn2cc(-c3ccccn3)nn2)oc(C(C)=O)c1C(=O)OC | 0.28
CC(C)C[C@@H]1NC(=O)[C@@H]2C[C@H](C(=O)NCCCCCCN)[C@H](c3cccc(OCCO)c3)N2C1=O | 0.236
[N-]=[N+]=Nc1ccccc1C[C@@]1(C(=O)N2CCOCC2)N=C(c2ccc(OCCCO)cc2)O[C@@H]1c1ccccc1 | -0.0771
CCOC(=O)C[C@H]1[C@H](OC(=O)c2cc3ccccc3oc2=O)[C@@H](NC(=O)CC(C)C)c2cc(OCCCO)ccc2N1C(=O)c1ccc2ccccc2n1 | 0.409
Cc1ccc(NN2C(C(O)c3c(F)cccc3Cl)C=CC3C(=O)N(C4CCCCC4)C(=O)C32)cc1 (centres undefined) | -0.258
O=C1O[C@@H](c2ccccc2)[C@@H](c2ccccc2)N2[C@@H](c3ccc(OCCO)cc3)[C@]3(C(=O)Nc4ccc(C#CC5=CCCCC5)cc43)[C@@H](C(=O)NC[C@H](O)c3ccccc3)[C@H]12 | 0.708
